# “And” between values parts separate entries of the source, which are not always exact repeats. Identical values can stand only once. A number with no mark means an inactive call. Where a call stands in place of a potency, no number is given. The source made the active and inactive calls. Unless noted, calls come from the whole dose curve; as a rule, active = well fitted curve in the direction sought with a large enough effect in the repeat runs; inconclusive = weak or mixed curves; inactive = no such curve, though single readings can be large; an effect the other way counts as inactive or inconclusive.
# Legend:
# [1] = qHTS assay to identify small molecule antagonists of the thyroid receptor (TR) signaling pathway - cell viability counter screen (AID 743064); note: nearly all actives have a fitted effect of over 50% in size; note: potency is the fitted concentration of half-maximal effect
# Outline: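 GH3.TRE-Luc cells, 4 h pre-plating; cpd + T3 1 nM final; 37 °C 23.5 h; CellTiter-Fluor 30 min; fluorescence read.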
# [2] = qHTS assay to identify small molecule antagonists of the thyroid receptor (TR) signaling pathway (AID 743065); note: nearly all actives have a fitted effect of over 55% in size; note: potency is the fitted concentration of half-maximal effect
# Outline: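 GH3.TRE-Luc rat pituitary cells carrying two TR response elements driving luciferase were plated for 4 h, given compound plus 1 nM T3 (final), and incubated 23.5 h at 37 C. ONE-Glo luminescence measured reporter inhibition; CellTiter-Fluor fluorescence tracked cytotoxicity.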
# [3] = test system: thyroid hormone receptor (rat, GH3 cells); test: qHTS assay to identify small molecule agonists of the thyroid receptor (TR) signaling pathway (AID 743066; calls by dose curve)
# [4] = qHTS assay to identify small molecule antagonists of the estrogen receptor alpha (ER-alpha) signaling pathway - cell viability counter screen (AID 743074; calls by dose curve;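 note: HEK293 cells carrying ER-alpha-UAS-bla reporter stimulated with 17beta-estradiol; nearly all actives have a fitted effect of over 45% in size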; note: potency is the fitted concentration of half-maximal effect)
# [5] = target: Estrogen receptor (Homo sapiens) (UniProt P03372); test: qHTS assay to identify small molecule agonists of the estrogen receptor alpha (ER-alpha) signaling pathway (AID 743075; calls by dose curve;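 note: HEK293 GripTite cells with ER-alpha and UAS-driven beta-lactamase reporter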; note: potency is the fitted concentration of half-maximal effect); details: HEK293 ER-alpha-UAS-bla, beta-lactamase FRET ratio, 18 h; activation: at 70.1 µM (top of the series)
# [6] = target: Estrogen receptor (Homo sapiens) (UniProt P03372); test: qHTS assay to identify small molecule agonists of the estrogen receptor alpha (ER-alpha) signaling pathway using the BG1 cell line (AID 743079); details: BG1Luc4E2 cells, ERE-luciferase agonist, 22 h; note: nearly all actives have a fitted effect of over 20% in size; note: potency is the fitted concentration of half-maximal effect
# [7] = qHTS assay to identify small molecule antagonists of the estrogen receptor alpha (ER-alpha) signaling pathway using the BG1 cell line (AID 743080; calls by dose curve;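 note: BG1 cells stimulated with 17beta-estradiol alongside compound; nearly all actives have a fitted effect of over 25% in size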; note: potency is the fitted concentration of half-maximal effect)
# Outline: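 BG1-Luc-4E2 cells (endogenous full-length ER-alpha, stable 4×ERE-luciferase) were starved 5 days in phenol-red-free medium with 10% charcoal-stripped FBS, plated 24 h, then given compound plus 17beta-estradiol for 21.5 h at 37 C; ONE-Glo luminescence read after 30 min.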
# Aromatase (Homo sapiens) = Aromatase (Homo sapiens) (UniProt P11511); test: qHTS assay to identify aromatase inhibitors (AID 743083); note: nearly all actives have a fitted effect of over 55% in size; note: potency is the fitted concentration of half-maximal effect
# [8] = qHTS assay to identify aromatase inhibitors - cell viability counter screen (AID 743084);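 note: cells stimulated with testosterone during compound exposure; nearly all actives have a fitted effect of over 55% in size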; note: potency is the fitted concentration of half-maximal effect
# [9] = target: Aryl hydrocarbon receptor (Homo sapiens) (UniProt P35869); test: qHTS assay to identify small molecule that activate the aryl hydrocarbon receptor (AhR) signaling pathway (AID 743085); note: nearly all actives have a fitted effect of over 15% in size; note: potency is the fitted concentration of half-maximal effect;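 for activation: HG2L7.5c1 human HepG2 liver cells with stably integrated DRE-driven firefly reporter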
# Outline: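 Luminescence read-out: ONE-Glo reagent, 30 min at room temperature, in HG2L7.5c1 HepG2 reporter cells treated 24 h at 37C. Viability was measured beforehand by CellTiter-Fluor fluorescence after 30 min at 37C.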
# [10] = qHTS assay to identify small molecule that activate the aryl hydrocarbon receptor (AhR) signaling pathway - cell viability counter screen (AID 743086); note: nearly all actives have a fitted effect of over 45% in size; note: potency is the fitted concentration of half-maximal effect
# Outline: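 HepG2-AhR-luc (HG2L7.5c1) cells, 4000/well, were preincubated 5 h at 37C, exposed to compound in qHTS format for 24 hr at 37C, then given CellTiter-Fluor for 30 min; viability was read as fluorescence in the reporter wells.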
# [11] = target: Peroxisome proliferator-activated receptor gamma (Homo sapiens) (UniProt P37231); test: qHTS assay to identify small molecule agonists of the peroxisome proliferator-activated receptor gamma (PPARg) signaling pathway (AID 743094; active = well fitted activation curve with a large enough effect in the signal ratio in the repeat runs, not every such curve was filed as active; inconclusive = weak or mixed curves, or effect the other way; inactive = no such curve, though single readings can be large or run the other way; the % refers to the signal ratio)
# Outline: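 Cells from the PPARg UAS-bla HEK293H line are plated and incubated 5 h at 37C. Compounds in DMSO are pinned in and left 17 h at 37C. LiveBLAzer B/G substrate is then added for 1 h at room temperature before fluorescence is measured.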
# [12] = target: Peroxisome proliferator-activated receptor gamma (Homo sapiens) (UniProt P37231); test: qHTS assay to identify small molecule antagonists of the peroxisome proliferator-activated receptor gamma (PPARg) signaling pathway (AID 743191; calls by dose curve; note: nearly all actives have a fitted effect of over 30% in size; note: potency is the fitted concentration of half-maximal effect)
# Outline: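 GeneBLAzer PPARg UAS-bla HEK293H cells carrying a UAS-driven beta-lactamase reporter were plated at 3000 cells/well, preincubated 5 h at 37C, then given compound for 17 h at 37C; LiveBLAzer B/G FRET substrate was read after 1 h at room temperature.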
# [13] = qHTS assay to identify small molecule antagonists of the peroxisome proliferator-activated receptor gamma (PPARg) signaling pathway - cell viability counter screen (AID 743194); note: nearly all actives have a fitted effect of over 55% in size; note: potency is the fitted concentration of half-maximal effect
# Outline: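 PPARg-UAS-bla HEK293H cells were plated, rested 5 h at 37 C, then treated with compounds plus rosiglitazone (50 nM final) for 17 h at 37 C; viability was then read by CellTiter-Glo luminescence after 30 min at room temperature.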
# [14] = qHTS assay for small molecule agonists of the antioxidant response element (ARE) signaling pathway - cell viability counter screen (AID 743203; calls by dose curve; note: nearly all actives have a fitted effect of over 55% in size; note: potency is the fitted concentration of half-maximal effect)
# Outline: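 Cytotoxicity was tested in parallel with the ARE reporter screen. ARE-bla HepG2 cells were exposed to compounds for 16 hrs, and viability was taken from CellTiter-Glo luminescence.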
# [15] = qHTS assay for small molecule activators of the heat shock response signaling pathway - cell viability counter screen (AID 743209); note: nearly all actives have a fitted effect of over 50% in size; note: potency is the fitted concentration of half-maximal effect
# Outline: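 Cytotoxicity counter screen run in parallel with the HSE beta-lactamase reporter, using the same wells. HeLa HSE-bla cells received compound for 5 h at 37 C; ATP-based CellTiter-Glo luminescence was measured after 30 min at room temperature.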
# [16] = qHTS assay to identify small molecule antagonists of the estrogen receptor alpha (ER-alpha) signaling pathway using the BG1 cell line - cell viability counter screen (AID 743081);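 note: compound given together with 17beta-estradiol as the ER stimulus; nearly all actives have a fitted effect of over 45% in size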; note: potency is the fitted concentration of half-maximal effect
# [17] = qHTS assay for small molecule activators of the heat shock response signaling pathway (AID 743210; active = well fitted activation curve with a large enough effect in the signal ratio in the repeat runs, with a control signal flat, not every such curve was filed as active; inconclusive = weak or mixed curves; the % refers to the signal ratio; note: potency is the fitted concentration of half-maximal effect)
# Outline: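 Heat shock element–beta-lactamase HeLa reporter cells; qHTS with compounds for 5 h at 37 C; detection by FRET substrate fluorescence after 2.5 h at RT.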
# [18] = qHTS assay for small molecule agonists of the antioxidant response element (ARE) signaling pathway (AID 743202; active = well fitted activation curve with a large enough effect in the signal ratio in the repeat runs, not every such curve was filed as active; inconclusive = weak or mixed curves, or effect the other way; inactive = no such curve, though single readings can be large or run the other way; the % refers to the signal ratio; note: potency is the fitted concentration of half-maximal effect)
# Outline: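 Following a 16 h, 37 C exposure of reporter HepG2 cells (ARE-driven beta-lactamase, 2,000 cells/well) to compounds, FRET substrate was applied for 2 h at room temperature and fluorescence intensity recorded.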
# [19] = target: Estrogen receptor (Homo sapiens) (UniProt P03372); test: qHTS assay to identify small molecule antagonists of the estrogen receptor alpha (ER-alpha) signaling pathway (AID 743069; active = well fitted curve in the direction sought with a large enough effect in the signal ratio in the repeat runs, not every such curve was filed as active; inconclusive = weak or mixed curves, or effect the other way; inactive = no such curve, though single readings can be large or run the other way; the % refers to the signal ratio; note: potency is the fitted concentration of half-maximal effect)
# Outline: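 A 17beta-estradiol challenge was applied right after compound transfer to ER-alpha-UAS-bla HEK293 cells previously kept in charcoal-stripped serum. Plates stood 18 hr at 37C and 5% CO2; fluorescence was read following 2 hr FRET substrate loading at room temperature.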
# Chain of Peroxisome proliferator-activated receptor gamma (Homo sapiens) (P37231 whole entry, looked up): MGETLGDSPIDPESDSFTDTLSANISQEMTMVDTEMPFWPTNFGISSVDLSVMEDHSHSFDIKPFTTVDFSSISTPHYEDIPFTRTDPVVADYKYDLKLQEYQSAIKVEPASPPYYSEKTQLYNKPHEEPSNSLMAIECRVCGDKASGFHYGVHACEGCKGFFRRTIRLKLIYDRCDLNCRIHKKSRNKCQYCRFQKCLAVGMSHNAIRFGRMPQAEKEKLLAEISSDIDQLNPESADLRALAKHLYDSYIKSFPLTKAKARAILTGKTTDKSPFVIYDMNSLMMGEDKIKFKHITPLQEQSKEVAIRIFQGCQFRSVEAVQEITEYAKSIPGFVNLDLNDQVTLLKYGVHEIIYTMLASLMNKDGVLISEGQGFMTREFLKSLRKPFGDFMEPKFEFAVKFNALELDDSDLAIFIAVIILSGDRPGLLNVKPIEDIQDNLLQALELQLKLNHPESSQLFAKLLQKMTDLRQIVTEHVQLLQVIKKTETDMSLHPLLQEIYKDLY
# Chain of Estrogen receptor (Homo sapiens) (P03372 whole entry, looked up): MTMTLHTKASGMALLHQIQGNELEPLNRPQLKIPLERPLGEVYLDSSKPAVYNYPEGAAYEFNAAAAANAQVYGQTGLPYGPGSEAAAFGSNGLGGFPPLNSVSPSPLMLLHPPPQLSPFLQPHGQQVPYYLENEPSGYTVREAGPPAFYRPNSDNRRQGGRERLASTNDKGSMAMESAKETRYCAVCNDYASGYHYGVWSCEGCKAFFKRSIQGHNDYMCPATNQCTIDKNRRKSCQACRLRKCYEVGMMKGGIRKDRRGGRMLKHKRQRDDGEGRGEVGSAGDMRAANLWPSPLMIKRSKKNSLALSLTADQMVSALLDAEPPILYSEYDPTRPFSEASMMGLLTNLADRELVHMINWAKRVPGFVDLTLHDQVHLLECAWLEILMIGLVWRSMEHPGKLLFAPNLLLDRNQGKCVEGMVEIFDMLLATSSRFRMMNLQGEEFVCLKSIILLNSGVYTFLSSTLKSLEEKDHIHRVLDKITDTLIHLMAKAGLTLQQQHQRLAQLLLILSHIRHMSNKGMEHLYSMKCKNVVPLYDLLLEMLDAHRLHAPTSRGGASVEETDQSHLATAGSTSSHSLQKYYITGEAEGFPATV
# Chain of Aryl hydrocarbon receptor (Homo sapiens) (P35869 whole entry, looked up): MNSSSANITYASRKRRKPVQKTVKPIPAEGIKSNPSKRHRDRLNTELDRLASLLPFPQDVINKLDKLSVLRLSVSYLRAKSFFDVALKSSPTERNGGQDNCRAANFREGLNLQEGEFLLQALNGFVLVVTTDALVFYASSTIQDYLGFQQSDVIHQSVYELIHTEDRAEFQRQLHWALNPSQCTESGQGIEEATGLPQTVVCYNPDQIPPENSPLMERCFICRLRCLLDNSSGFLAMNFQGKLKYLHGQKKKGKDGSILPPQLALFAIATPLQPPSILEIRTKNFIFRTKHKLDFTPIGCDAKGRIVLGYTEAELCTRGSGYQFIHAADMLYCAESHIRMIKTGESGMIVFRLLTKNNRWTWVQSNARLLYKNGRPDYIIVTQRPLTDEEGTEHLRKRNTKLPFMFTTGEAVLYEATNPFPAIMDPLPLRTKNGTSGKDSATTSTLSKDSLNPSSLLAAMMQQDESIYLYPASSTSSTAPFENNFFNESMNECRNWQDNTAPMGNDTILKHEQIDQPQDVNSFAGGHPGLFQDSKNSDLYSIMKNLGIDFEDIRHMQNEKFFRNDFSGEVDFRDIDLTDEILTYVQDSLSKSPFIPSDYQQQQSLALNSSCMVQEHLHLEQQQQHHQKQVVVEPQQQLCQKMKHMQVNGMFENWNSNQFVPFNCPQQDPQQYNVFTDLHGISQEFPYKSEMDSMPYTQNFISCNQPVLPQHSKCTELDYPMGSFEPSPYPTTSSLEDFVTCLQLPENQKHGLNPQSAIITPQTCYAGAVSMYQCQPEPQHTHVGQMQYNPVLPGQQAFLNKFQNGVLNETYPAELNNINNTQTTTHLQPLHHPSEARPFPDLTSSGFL
# Chain of Aromatase (Homo sapiens) (P11511 whole entry, looked up): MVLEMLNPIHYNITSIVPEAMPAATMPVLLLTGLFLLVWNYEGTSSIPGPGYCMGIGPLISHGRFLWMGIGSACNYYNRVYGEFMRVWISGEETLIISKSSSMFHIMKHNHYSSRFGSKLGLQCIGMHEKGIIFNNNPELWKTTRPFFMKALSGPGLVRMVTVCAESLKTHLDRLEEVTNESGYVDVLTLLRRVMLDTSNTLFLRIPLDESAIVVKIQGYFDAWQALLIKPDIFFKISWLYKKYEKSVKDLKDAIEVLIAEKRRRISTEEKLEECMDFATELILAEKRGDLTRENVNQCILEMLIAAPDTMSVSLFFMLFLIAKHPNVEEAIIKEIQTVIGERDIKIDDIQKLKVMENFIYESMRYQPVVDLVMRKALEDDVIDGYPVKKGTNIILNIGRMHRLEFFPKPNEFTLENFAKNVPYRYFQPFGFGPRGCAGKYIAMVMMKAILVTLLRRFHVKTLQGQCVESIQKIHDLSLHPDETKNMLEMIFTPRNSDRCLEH
smiles,measurement,setting,value
NNc1nc(-c2ccccc2)cs1,Potency,[1],31.5 µM (active)
same,Potency,[2],14.1 µM (active)
same,Potency,[3],inactive
same,Potency,[4],inactive
same,Potency,[5],inactive
same,activation,[6]; at 95 µM (top of the series),7.73%
same,Potency,[7],inactive
same,Potency,Aromatase (Homo sapiens),inactive
same,Potency,[8],inactive
same,Potency,[9],9.97 µM (active)
same,Potency,[10],inactive
same,Potency,[11],inactive
same,Potency,[12],0.504 µM (active)
same,Potency,[13],inactive
same,Potency,[14],inactive
same,Potency,[15],inactive
CCCCCCOC(=O)c1ccc(O)cc1,Potency,[1],inactive
same,Potency,[2],inactive
same,Potency,[3],inactive
same,Potency,[4],inactive
same,Potency,[5],49 µM [inconclusive] (active) and 24.5 µM [inconclusive] (active)
same,Potency,[6],5.45 µM (active) and 17.2 µM (active)
same,Potency,[16],inactive
same,Potency,[9],inactive
same,Potency,[10],inactive
same,Potency,[11],inactive
same,Potency,[13],inactive
same,Potency,[14],inactive
same,Potency,[15],inactive
same,Potency,[17],inactive
C/C=C1/C(=O)C[C@H]2[C@@H]3CCC4=CC(=O)CC[C@]4(C)[C@H]3CC[C@]12C,Potency,[1],inactive
same,Potency,[2],9.66 µM (active)
same,Potency,[3],inactive
same,Potency,[4],inactive
same,Potency,[5],inactive
same,Potency,[16],inactive
same,Potency,[9],inactive
same,Potency,[10],inactive
same,Potency,[13],inactive
same,Potency,[14],inactive
same,Potency,[15],inactive
same,Potency,[17],28.5 µM (active)
O=C(O)c1c(Cl)cccc1Cl,Potency,[1],inactive
same,Potency,[2],inactive
same,Potency,[3],inactive
same,Potency,[4],inactive
same,Potency,[16],inactive
same,Potency,Aromatase (Homo sapiens),inactive
same,Potency,[8],inactive
same,Potency,[9],inactive
same,Potency,[10],inactive
same,Potency,[11],inactive
same,Potency,[12],inactive
same,Potency,[13],inactive
same,Potency,[18],inactive
same,Potency,[14],inactive
same,Potency,[15],inactive
same,Potency,[17],inactive
CS(=O)(=O)CCNCc1ccc(-c2ccc3ncnc(Nc4ccc(OCc5cccc(F)c5)c(Cl)c4)c3c2)o1,Potency,[1],inactive
same,Potency,[2],inactive
same,Potency,[3],inactive
same,Potency,[19],inactive
same,Potency,[5],inactive
same,Potency,[7],inactive
same,Potency,[16],inactive
same,Potency,Aromatase (Homo sapiens),inactive
same,Potency,[8],inactive
same,Potency,[9],inactive
same,Potency,[10],inactive
same,Potency,[13],15 µM (active)
same,Potency,[15],26.6 µM (active)
CN(C)c1ccc(C2(c3ccc(N(C)C)cc3)OC(=O)c3cc(N(C)C)ccc32)cc1,Potency,[1],inactive
same,Potency,[2],inactive
same,Potency,[3],inactive
same,Potency,[4],inactive
same,Potency,[5],21.8 µM [inconclusive] (active)
same,activation,[6]; at 70.3 µM (top of the series),-6.04%
same,Potency,[7],inactive
same,Potency,[16],inactive
same,Potency,Aromatase (Homo sapiens),inactive
same,Potency,[8],inactive
same,Potency,[10],inactive
same,Potency,[13],inactive
same,Potency,[14],inactive
same,Potency,[15],inactive
CCOC(=O)O[C@]1(C(=O)OCCl)CC[C@H]2[C@@H]3CCC4=CC(=O)C=C[C@]4(C)[C@H]3[C@@H](O)C[C@@]21C,Potency,[1],inactive
same,Potency,[2],inactive
same,Potency,[3],inactive
same,Potency,[4],inactive
same,Potency,[16],inactive
same,Potency,Aromatase (Homo sapiens),inactive
same,Potency,[8],inactive
same,Potency,[9],inactive
same,Potency,[10],inactive
same,Potency,[11],inactive
same,Potency,[13],inactive
same,Potency,[14],inactive
same,Potency,[15],inactive
same,Potency,[17],inactive
N=C1N=C(N)c2ccccc21,Potency,[1],21.7 µM (active)
same,Potency,[2],15.4 µM (active)
same,Potency,[3],inactive
same,Potency,[4],inactive
same,Potency,[5],inactive
same,activation,[6]; at 70.3 µM (top of the series),3.41%
same,Potency,[16],inactive
same,Potency,Aromatase (Homo sapiens),38.6 µM (active)
same,Potency,[8],61.1 µM (active)
same,Potency,[13],inactive
same,Potency,[15],49 µM (active)
C1CCCC1,Potency,[1],inactive
same,Potency,[2],inactive
same,Potency,[3],inactive
same,Potency,[4],inactive
same,Potency,[16],inactive
same,Potency,Aromatase (Homo sapiens),inactive
same,Potency,[8],inactive
same,Potency,[9],inactive
same,Potency,[10],inactive
same,Potency,[11],inactive
same,Potency,[12],inactive
same,Potency,[13],inactive
same,Potency,[14],inactive
same,Potency,[15],inactive
same,Potency,[17],inactive
O=C1c2ccccc2Cc2ccccc21,Potency,[1],5.49 µM (active)
same,Potency,[2],inactive
same,Potency,[3],inactive
same,Potency,[4],inactive
same,Potency,[6],7.75 µM (active)
same,Potency,Aromatase (Homo sapiens),inactive
same,Potency,[9],inactive
same,Potency,[10],inactive
same,Potency,[11],inactive
same,Potency,[13],inactive
same,Potency,[14],inactive
same,Potency,[15],inactive
same,Potency,[17],inactive
C[C@H](CCC(=O)O)[C@H]1CC[C@H]2[C@@H]3CC[C@@H]4C[C@H](O)CC[C@]4(C)[C@H]3CC[C@]12C,Potency,[1],27.2 µM (active) and 54.5 µM (active)
same,Potency,[2],17.2 µM (active) and 30.6 µM (active)
same,Potency,[3],inactive
same,Potency,[4],54.9 µM (active)
same,Potency,[5],inactive
same,activation,[6]; at 70.3 µM (top of the series),-1.63% and -14.3%
same,Potency,[7],inactive
same,Potency,[16],inactive
same,Potency,Aromatase (Homo sapiens),inactive
same,Potency,[8],inactive
same,Potency,[9],inactive
same,Potency,[10],inactive
same,Potency,[13],21.8 µM (active) and 49 µM (active)
Oc1ccc(C2(c3ccc(O)cc3)CC3CC2C2CCCC32)cc1 (stereo not given),Potency,[1],26.2 µM (active)
same,Potency,[2],29.4 µM (active)
same,Potency,[3],inactive
same,Potency,[19],0.0592 µM [inconclusive] (active)
same,Potency,[7],1.31 µM (active)
same,Potency,[16],inactive
same,Potency,Aromatase (Homo sapiens),1.86 µM (active)
same,Potency,[8],33 µM (active)
same,Potency,[9],inactive
same,Potency,[13],26.5 µM (active)
same,Potency,[14],58.7 µM (active)
same,Potency,[15],52.8 µM (active)
Nc1ccc(N)c2ccccc12,Potency,[1],30.6 µM (active)
same,Potency,[2],48.5 µM (active)
same,Potency,[3],inactive
same,Potency,[4],21.8 µM (active)
same,Potency,[5],inactive
same,Potency,[16],5.44 µM (active)
same,Potency,[8],3.85 µM (active)
same,Potency,[10],4.32 µM (active)
same,Potency,[13],1.23 µM (active)
same,Potency,[14],0.611 µM (active)
same,Potency,[15],34.6 µM (active)
CC1=NC(C)OC1C (stereo not given),Potency,[1],inactive
same,Potency,[2],inactive
same,Potency,[3],inactive
same,Potency,[4],inactive
same,Potency,[5],inactive
same,Potency,[7],inactive
same,Potency,[16],inactive
same,Potency,Aromatase (Homo sapiens),inactive
same,Potency,[8],inactive
same,Potency,[9],inactive
same,Potency,[10],inactive
same,Potency,[13],inactive
same,Potency,[18],30.6 µM (active)
same,Potency,[15],inactive
same,Potency,[17],inactive
Clc1ccc2cc3ccccc3cc2c1,Potency,[1],inactive
same,Potency,[2],inactive
same,Potency,[3],inactive
same,Potency,[19],inactive
same,Potency,[4],inactive
same,Potency,[16],inactive
same,Potency,Aromatase (Homo sapiens),inactive
same,Potency,[8],inactive
same,Potency,[9],inactive
same,Potency,[10],inactive
same,Potency,[13],inactive
same,Potency,[14],inactive
same,Potency,[15],inactive
COc1c(C)c2c(c(O)c1C/C=C(\C)CCC(=O)O)C(=O)OC2,Potency,[1],0.717 µM (active)
same,Potency,[2],0.507 µM (active)
same,Potency,[3],inactive
same,Potency,[19],0.512 µM [inconclusive] (active)
same,Potency,[4],inactive
same,Potency,[16],inactive
same,Potency,Aromatase (Homo sapiens),inactive
same,Potency,[9],inactive
same,Potency,[10],inactive
same,Potency,[12],0.473 µM (active)
same,Potency,[13],inactive
same,Potency,[15],inactive
same,Potency,[17],inactive

# Source: PubChem BioAssay (Tox21)
